Source: PubChem BioAssay (National Center for Advancing Translational Sciences (NCATS))
ATXN viability – reduces viability in counter-screen for ATXN expression inhibitors. Potency, µM (highest dose often 56.7 µM), usual class: cytotoxic. S2 cells (HEK-293 line with an ATXN2-luciferase reporter) viability, CellTiter-Fluor protease fluorescence, 24 h. hit rate 0.49% among 400,000. AID 651635; also: potency is read from the fitted curve at half-maximal effect; nearly all actives have a fitted effect of over 40% in size
HepG2 viability – HepG2 cytotoxicity, counter-screen for TGF-b inhibitors. AID 588856. hit rate 0.76% among 410,000. Potency, µM (highest dose often 46.1 µM), for inactives: top-dose activity change, negative = cytotoxicity, actives largely listed as cytotoxic. HepG2 CAGA-GFP viability, ATP luminescence, 18 h; also: potency is read from the fitted curve at half-maximal effect
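CellTiter-Glo luminescence gave cytotoxicity after 18 hours at 37 degrees C. The cells were HepG2 CAGA-GFP in 1% FBS DMEM, stimulated with 500 pg/mL TGF-beta after compound addition. %Activity was normalised to no-cell wells (complete cell-killing) and DMSO (no toxicity), and curves were fitted and classified.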
TGFb SMAD3 inh – blocks TGF-b signaling. HepG2 CAGA-GFP TGF-b/SMAD3 reporter, GFP fluorescence, 18 h; TGF-beta stimulated, 500 pg/mL final. Potency, µM (titrated, usually from 46.1 µM), inactives show at the highest dose activity, negative = inhibition, hits mostly inhibitors. hit rate 1.2% among 410,000. AID 588855; also: potency is read from the fitted curve at half-maximal effect; % is scaled to controls: 0 for no effect and ±100 for the full control effect; nearly all actives have a fitted effect of over 65% in size
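TGF-beta reporter screen: HEPG2 CAGA-GFP, 1% FBS, 500 pg/mL TGF-beta final, 18 h; per-cell GFP summed per well; curves fitted and categorized by class.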
D3 antag – antagonists of human D3 dopamine receptor. D3R cells, DiscoveRx beta-arrestin luminescence, antagonist mode; active compounds read low. hit rate 2.5% among 360,000. P35462. AID 652054. max response, negative = inhibition, %; in the data active = max response below about -50%; inconclusive = no clear call, values can overlap the other calls; also: % is scaled to controls: 0 for no effect and ±100 for the full control effect
Target sequence (P35462 whole entry, looked up): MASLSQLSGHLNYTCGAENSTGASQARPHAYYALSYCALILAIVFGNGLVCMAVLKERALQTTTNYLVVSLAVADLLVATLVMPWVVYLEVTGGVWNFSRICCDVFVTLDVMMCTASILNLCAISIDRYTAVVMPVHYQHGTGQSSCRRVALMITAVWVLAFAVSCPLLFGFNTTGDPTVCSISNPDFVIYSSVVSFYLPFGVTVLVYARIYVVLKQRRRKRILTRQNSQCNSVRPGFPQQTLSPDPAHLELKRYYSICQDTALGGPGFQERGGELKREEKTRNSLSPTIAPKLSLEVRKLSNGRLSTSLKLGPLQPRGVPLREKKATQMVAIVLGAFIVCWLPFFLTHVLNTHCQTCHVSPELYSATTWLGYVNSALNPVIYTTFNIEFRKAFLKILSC
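Cells plated overnight at 1500 cells/well, then exposed to library compounds with dopamine controls for 90 minutes at 37 degrees C. DiscoveRx reagent added for 30–60 minutes at room temperature; luminescence read, quantitative HTS format.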
ATXN2 expr inh – inhibitors of ATXN2 expression. HEK-293 ATXN2-luciferase reporter, luminescence, 24 h. Potency, µM (titrated, usually from 57 µM), without a hit: at the highest dose activity change, negative = inhibition, most hits filed as inhibitors. hit rate 0.72% among 360,000. AID 1745845; also: potency is read from the fitted curve at half-maximal effect; % is scaled to controls: 0 for no effect and ±100 for the full control effect; nearly all actives have a fitted effect of over 55% in size
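ATXN2-luciferase reporter cells (luciferase flanked by upstream and downstream ATXN2 gene portions) were treated 24 h at 37 °C with compounds at up to 57 uM. SteadyGlo luminescence gave expression; GF-AFC fluorescence gave viability.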
DRD3 agonist – agonists of human D3 dopamine receptor | P35462 | D3R DiscoveRx beta-arrestin cells, luminescence, 90 min | max activation, % | hit rate 0.58% among 410,000 | AID 652048; in the data active = max activation above about 30%; also: 0% is about no effect
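Agonist-mode cell screen: cells plated at 1500/well and incubated overnight at 37 °C, then exposed to library compounds for 90 min at 37 °C. Detection reagent was added for 30–60 min at room temperature, and luminescence was read.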
An asterisk follows results filed as active; ! = a repeat was not active. Only some compounds are listed: those with a hit (about 4.8% of all), similar ones and a draw of the others. Unless noted, calls follow the shape of the dose curve; as a rule, active = well fitted curve in the direction sought with a large enough effect; inconclusive = small, poorly fitted or top-dose-only effect, or another doubt; inactive = no such curve, though single readings can be large; an effect the other way counts as inactive or inconclusive.

For COc1ccc(C(=O)Nc2oc(-c3ccccc3)c(-c3ccccc3)c2C#N)cc1 the results were ATXN viability inactive, HepG2 viability -28%, TGFb SMAD3 inh -23%, D3 antag -64*, ATXN2 expr inh -3% and DRD3 agonist -17.
COCCNC(=S)N/N=C(\C)c1ccc(O)cc1 was read as ATXN viability inactive, HepG2 viability 6%, TGFb SMAD3 inh -11%, D3 antag -3, ATXN2 expr inh -6% and DRD3 agonist -7.
For COc1cc(OC)cc(-c2ncc3ccccn23)c1 the results were ATXN viability inactive, HepG2 viability -10%, TGFb SMAD3 inh inconclusive, D3 antag -58*, ATXN2 expr inh -7% and DRD3 agonist -9.
Screening COc1ccc(/C=C(\C#N)C(=O)NC(C)c2ccccc2)cc1O (stereo not given) returned ATXN viability inactive, HepG2 viability -23%, TGFb SMAD3 inh 0%, D3 antag 8, ATXN2 expr inh 2% and DRD3 agonist -3.
Screening C=CCn1nc([N+](=O)[O-])nc1Sc1cccc2cccnc12 returned HepG2 viability 5.6µM*, TGFb SMAD3 inh 3.2µM*, D3 antag -28, ATXN2 expr inh 22µM* and DRD3 agonist -5.
For OC1(c2ccc(F)cc2)CSC(=Nc2cccnc2)N1Cc1ccco1 (stereo not given) the results were ATXN viability inactive, HepG2 viability -3%, TGFb SMAD3 inh -2%, D3 antag 10, ATXN2 expr inh -27% and DRD3 agonist 1.
Cc1ccc(NC(=S)NC2CCSc3ccccc32)cc1C (stereo not given) was read as ATXN viability inactive, HepG2 viability -11%, TGFb SMAD3 inh 16µM*, D3 antag -15, ATXN2 expr inh -30% and DRD3 agonist 6.
For Cn1c(C(=O)NCCCN2CCc3ccccc3C2)cc2c(=O)n(C)c3ccccc3c21 the results were ATXN viability inactive, HepG2 viability -7%, TGFb SMAD3 inh 21%, D3 antag -70*, ATXN2 expr inh -22% and DRD3 agonist -16.
O=C/C(=C\Nc1ccc(S(=O)(=O)CCO)cc1)c1nc2cc(Cl)ccc2o1 was read as HepG2 viability -6%, TGFb SMAD3 inh -18%, D3 antag -51*, ATXN2 expr inh -3% and DRD3 agonist -24.
`Oc1ccc(Br)cc1C=Nc1ccc2c3c(cccc13)CC2` gave ATXN viability inactive, HepG2 viability -33%, TGFb SMAD3 inh inconclusive, D3 antag -54*, ATXN2 expr inh 6% and DRD3 agonist -6.
CCOC(=O)c1cnc2ccc(OCC)cc2c1NCc1ccccc1 was read as ATXN viability inconclusive, HepG2 viability -39%, TGFb SMAD3 inh inconclusive, D3 antag 15, ATXN2 expr inh inconclusive and DRD3 agonist 48*.
For COc1cc(OC)c(OC)cc1/C=C1\CC(C)C/C(=C\c2cc(OC)c(OC)cc2OC)C1=O (stereo not given) the results were ATXN viability inconclusive, HepG2 viability 11µM*, TGFb SMAD3 inh inconclusive, D3 antag 47, ATXN2 expr inh 13µM* and DRD3 agonist 1.
Screening CN(c1ccc(O)cc1)c1nc(O)c(C2=c3ccccc3=NC2=O)s1 returned ATXN viability 28µM*, HepG2 viability -24%, TGFb SMAD3 inh inconclusive, D3 antag inconclusive and DRD3 agonist -4.
`Clc1ccc(/C=C/c2ccnc3ccccc23)c(Cl)c1` gave HepG2 viability -42% and TGFb SMAD3 inh inconclusive.
Cc1ccc(S(=O)(=O)C(CNS(=O)(=O)c2ccc(F)c(C)c2)c2cccs2)cc1 (stereo not given) was read as HepG2 viability -24%, TGFb SMAD3 inh inconclusive and DRD3 agonist -13.
CC(=O)c1cccc(NC(=O)c2ccc(-n3c(C)nnc3C)cc2)c1 was read as ATXN viability inactive, HepG2 viability 0%, TGFb SMAD3 inh -9%, ATXN2 expr inh 3% and DRD3 agonist 5.
For Cc1ccc(S(=O)(=O)Nc2cccc(NC(=O)CN3CCCCC3)c2)cc1 the results were ATXN viability inactive, HepG2 viability -2%, TGFb SMAD3 inh 31%, D3 antag -15, ATXN2 expr inh -1% and DRD3 agonist -10.
Screening COc1ccc(OC)c(NC(=O)CCc2c(C)nn(-c3ccc(N4CCCC4)nn3)c2C)c1 returned HepG2 viability -24%, TGFb SMAD3 inh inconclusive and DRD3 agonist 8.
For COc1ccc(-c2csc(NC(=O)c3ccc(OCC(=O)N4CCOCC4)c(OC)c3)n2)cc1OC the results were ATXN viability inconclusive, HepG2 viability -21%, TGFb SMAD3 inh 0%, D3 antag 114, ATXN2 expr inh 16µM* and DRD3 agonist 15.
For CCOc1ccc(Nc2nc(NCC3CCCO3)c3ccccc3n2)cc1 (stereo not given) the results were ATXN viability inconclusive, HepG2 viability -51%, TGFb SMAD3 inh 11µM*, D3 antag -5, ATXN2 expr inh inconclusive and DRD3 agonist 2.
Screening COc1ccc(CNS(=O)(=O)c2ccc(C3CNC(=O)C3)cc2)cc1 (stereo not given) returned ATXN viability inactive, HepG2 viability 3%, TGFb SMAD3 inh -14%, D3 antag -142*, ATXN2 expr inh -12% and DRD3 agonist 3.
For COc1cccc(C2C(C(=O)OC(C)C)=C(C)N=c3s/c(=C\c4ccc(C(=O)O)cc4)c(=O)n32)c1 (stereo not given) the results were ATXN viability inactive, HepG2 viability -1%, TGFb SMAD3 inh 1%, D3 antag -18, ATXN2 expr inh -23% and DRD3 agonist -9.
Screening O=C(NCCC1CCCC1)c1cccs1 returned ATXN viability inactive, HepG2 viability -8%, TGFb SMAD3 inh -28%, D3 antag 6 and DRD3 agonist 2.
`Cc1cc(-n2c(C)c3c(C)nnc(C)c3c2C)ccc1N` gave ATXN viability inactive, HepG2 viability 4%, TGFb SMAD3 inh -13%, D3 antag 7, ATXN2 expr inh -11% and DRD3 agonist 27.
`Cc1ccc(C(NC(=O)C2CCN(CCOc3ccccc3)CC2)c2ccccn2)cc1` (stereo not given) gave ATXN viability inactive, HepG2 viability -20%, TGFb SMAD3 inh -2%, D3 antag -70*, ATXN2 expr inh 0% and DRD3 agonist 7.
Screening CC(C)(C)OC(=O)NCc1ccc(CNC(=O)c2nc[nH]c2C(=O)NCc2ccc(CNC(=O)OC(C)(C)C)cc2)cc1 returned ATXN viability inactive, HepG2 viability -3%, TGFb SMAD3 inh -28%, D3 antag 36, ATXN2 expr inh -21% and DRD3 agonist 20.
